Screen size: about 420,000 compounds; about 64,000 (15%) were called active. Another 27% or so got no clear call; they are omitted. Calls come from the whole dose curve; as a rule, active = well fitted inhibition curve with a large enough effect; inconclusive = small, poorly fitted or top-dose-only effect; inactive = flat fitted curve, though single readings scatter. Not all results are given here. A call without a number means that no potency is given here.
Experiment: qHTS for Inhibitors of human tyrosyl-DNA phosphodiesterase 1 (TDP1): qHTS in cells in absence of CPT; note: nearly all actives have a fitted effect of over 55% in size
Conditions: DT40 Tdp1-/- hTDP1 cells, no CPT, ATP luminescence, 48 h; activity change, negative = growth inhibition: at 46.2 µM (top of the series)
How it was run: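 Chicken DT40 Tdp1-/- cells complemented with human TDP1, screened without camptothecin (DMSO vehicle only), 400 cells/well. Compounds pin-transferred, cells incubated at 37 °C for at least 48 hr. Growth read as ATP-dependent luminescence (CellTiter-Glo, 30 min at RT).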
Potency is the fitted concentration of half-maximal effect.

| Structure (SMILES) | Potency |
| --- | --- |
| CCOC(=O)COc1cc(O)c2c(=O)cc(-c3ccccc3)oc2c1 | inactive |
| O=C(Nc1nncs1)c1ccccc1NS(=O)(=O)c1cccs1 | inactive |
| O=C(NCCS(=O)(=O)N1CCN(c2ccccc2)CC1)c1ccco1 | inactive |
| O=C(CN1CCSCC1)N/N=C/c1ccc(F)cc1F | inactive |
| COc1ccc(C(C(=O)NC2CCCCC2)N(C(=O)CCl)c2ccccc2Cl)cc1 (configuration not stated) | 14.6 µM (active) |
| O=C(COc1ccc(S(=O)(=O)N2CCOCC2)cc1Cl)N1CCOCC1 | inactive |
| Cc1[nH][nH]c(=O)c1N=Nc1ccccc1 | inactive |
| CC(C)Cn1c(N)c(C(=O)NCc2cccs2)c2nc3ccccc3nc21 | 20.6 µM (active) |
| CCSc1nnc2c(n1)OC(c1ccc(OCC(=O)O)cc1)Nc1ccccc1-2 (configuration not stated) | inactive |
| Cn1c(CCc2ccccc2)nnc1SCC(N)=O | inactive |
| CCC(CC)NC(=O)/C=C/c1cccc([N+](=O)[O-])c1 | inactive |
| O=C(COc1ccccc1F)OCc1cc(=O)n2nc(C3CCCCC3)sc2n1 | inactive |
| COc1ccc(N(CC(=O)Nc2cccc3ccccc23)S(C)(=O)=O)c(OC)c1 | inactive |
| O=c1nc(NO)ccn1C1CCCO1 (configuration not stated) | inactive |
| Cc1cccc(NS(=O)(=O)c2ccc(C)c(C(=O)NCc3cccnc3)c2)c1 | inactive |
| CCOC(=O)CCCNC(=O)COC(=O)c1cc(Br)c(Br)s1 | inactive |
| COc1ccc(-c2cc(-c3ccccc3)nc3c2COc2ccc(Cl)cc2-3)cc1 | inactive |
| CCOc1ccc(NC(=O)C2CCN(C(=O)N3CCOc4ccccc43)CC2)cc1 | 20.6 µM (active) |
| Cc1c2cnn(CC(=O)NCc3ccccn3)c(=O)c2c(C)n1Cc1ccc(Cl)cc1 | inactive |
| O=C(OCC(=O)N1CCCCC1)c1ccc(OC(F)(F)F)cc1 | inactive |
| CC(=O)Nc1ccc(N2C(=O)C3C4CC(=O)C(c5ccccc54)C3C2=O)cc1 (configuration not stated) | inactive |
| Cc1nn(-c2ccccc2)c2sc(C(=O)N(Cc3ccco3)C(C)C(=O)NC(C)(C)C)cc12 (configuration not stated) | 14.6 µM (active) |
| O=C1NC(c2ccccc2)Oc2ccccc21 (configuration not stated) | inactive |
| CCCS(=O)(=O)c1c(Nc2ccccc2C)sc(C(=O)c2ccccc2)c1N | 16.4 µM (active) |
| C[N+]1(CCNC(=O)/C=N/O)CCCCC1 | inactive |
| CN(CC(=O)N1CCN(c2ccccc2)CC1)S(=O)(=O)c1cccs1 | inactive |

| Structure (SMILES) | Potency |
| --- | --- |
| CC(C)CC(N=C1NC(C)(C)Cc2ccccc21)C(=O)O (configuration not stated) | inactive |
| O=C(O)c1cc(S(=O)(=O)N(Cc2ccccc2)c2ccccc2)ccc1Cl | inactive |
| Cc1cccc(N(CC(O)CN(C)C)S(=O)(=O)c2ccccc2)c1 (configuration not stated) | inactive |
| CCN(CC)S(=O)(=O)c1cccc(C(=O)NCC(=O)OCC(=O)NCc2ccccc2)c1 | inactive |
| O=S(=O)(c1ccc(F)cc1)N1CCN(C(=S)NCc2ccco2)CC1 | inactive |
| CC1(C(=O)NCc2ccc3c(c2)OCO3)CCN1CCc1ccccc1 (configuration not stated) | inactive |
| CCc1cc2c(=O)c(-c3nc4ccccc4n3C)c(CCCC(=O)O)oc2cc1OC(=O)C(C)(C)C | inactive |
| CN(C)/C=C(/C(=O)c1ccccc1)S(=O)(=O)c1ccc(Cl)cc1 | inactive |
| O=C(N/N=C/c1ccc([N+](=O)[O-])o1)c1cccc(S(=O)(=O)N2CCOCC2)c1 | 18.4 µM (active) |
| COc1ccc(Nc2nc(-c3ccccc3)cs2)cc1 | inactive |
| COc1ccc(-c2csc(NC3OC(=O)c4ccccc43)n2)cc1 (configuration not stated) | 6.51 µM (active) |
| CC(C)C[C@H](NC(=O)C1CCC(CNC(=O)[C@@H]2CCCN2C(=O)OC(C)(C)C)CC1)C(=O)O (some centres not stated) | inactive |
| N#CC1(NC(=O)COC(=O)Cc2n[nH]c(=O)c3ccccc23)CCCCC1 | inactive |
| Cc1c(C(=O)O)nnn1-c1nonc1N | inactive |
| O=C(Cn1nnc2ccccc2c1=O)NCc1ccc(Cl)cc1 | inactive |
| O=C(OCc1cn([C@H]2C[C@H](c3ccccc3)N(C(=O)c3cccs3)C[C@@H]2O)nn1)c1ccccc1 | 18.4 µM (active) |
| N=C1c2ccccc2-c2ccccc21 | inactive |
| OC[C@@H]1CN(Cc2ccc(Cl)cc2)C[C@H](n2cnc3c(NCc4ccncc4)ncnc32)O1 | inactive |
| CS(=O)(=O)c1ccc(Cl)c(NC(=O)COC(=O)c2cccc(S(=O)(=O)N3CCCC3)c2)c1 | inactive |
| CCn1nc(C(=O)NNS(=O)(=O)c2cc(/C=C/C(=O)O)cc(OC)c2OC)c2ccccc2c1=O | inactive |
| CCC(C)N1C(=O)S/C(=C/c2ccc(Sc3nc4ccccc4[nH]3)o2)C1=O (configuration not stated) | 11.2 µM (active) |
| COCCNC(=O)c1ccccc1-c1nc(-c2ccccc2Cl)no1 | inactive |
| COc1ccc(OCC(=O)NN2Cc3ccccc3C2=N)cc1 | inactive |
| O=C(O)Cn1c(Cc2ccccc2)nc2ccccc21 | inactive |
| Cc1cccc(C)c1OC(=O)CSc1nnc(-c2ccccc2)o1 | inactive |
| O=[N+]([O-])c1ccc(S(=O)(=O)N2CCN(c3nc(-c4ccccc4)nc4ccccc34)CC2)cc1 | inactive |

| Structure (SMILES) | Potency |
| --- | --- |
| Cc1ccc(-c2ccc(C3=CC(=O)CC(C)(C)C3=O)cc2)cc1 | inactive |
| O=S(=O)(/N=C(/Nc1ccccn1)c1ccccc1)c1ccc(Cl)cc1 | inactive |
| O=C1C(=O)N(CC2COc3ccccc3O2)c2ccccc21 (configuration not stated) | 1.46 µM (active) |
| Cc1nn(CC(=O)NCCc2ccccc2)c(=O)c2cc3occc3n12 | inactive |
| CCCC1=Nc2cc(C(=O)NCc3ccco3)ccc2Sc2ccccc21 | 3.66 µM (active) |
| O=S(=O)(NCCSc1ccccn1)c1ccc(Cl)cc1 | inactive |
| O=C1CCCCC1C(=O)c1ccccc1 (configuration not stated) | inactive |
| O=C(NNC(=O)c1ccc(Cl)cc1Cl)c1cccs1 | inactive |
| Cc1ccc(NC(=O)Cn2c(C)csc2=O)cc1 | inactive |
| Cc1ccc(S/C(=N\S(=O)(=O)c2ccc(Cl)cc2)c2ccccc2)cc1 | 10.3 µM (active) |
| COc1cccc(Nc2ncccc2C(=O)O)c1 | inactive |
| Cc1snc(SCc2c(F)cccc2Cl)c1C#N | inactive |
| CN(c1ccccc1)S(=O)(=O)c1ccc(C(=O)NCc2cccnc2)cc1 | inactive |
| COc1cc(/C=C2/C(=O)ON=C2C)ccc1OCc1cccc(F)c1 | 16.4 µM (active) |
| COc1ccccc1CNS(=O)(=O)c1ccc2c(c1)NC(=O)CS2 | inactive |
| O=C(CCNc1n[nH]c(=O)[nH]c1=O)N/N=C\c1ccc(Br)cc1 | inactive |
| C=CCNC(=O)C12CC3CC(C1)CC(C(=O)NCC=C)(C3)C2 | inactive |
| CCC1CCCCN1C(=O)CSc1nc(C)cc(C)n1 (configuration not stated) | inactive |
| COc1ccc(-c2cn3c(n2)sc2cc(C(=O)Nc4ccccc4F)ccc23)cc1 | 3.66 µM (active) |
| O=C(CSc1nc2nccnc2c(=O)n1Cc1cccs1)Nc1ccccc1F | inactive |
| Cc1nn(C)c(C)c1S(=O)(=O)N1CCC(CO)(Cc2ccc(Cl)cc2)CC1 | 16.4 µM (active) |
| Cc1ccc(C(=O)N2CCc3cc(CNC(=O)c4ccc(Br)cc4)ccc32)cc1 | 14.6 µM (active) |
| O=C(CCN1C(=O)/C(=C/c2cccs2)SC1=S)NNC(=O)c1cccc(O)c1 | inactive |
| CC1=C(C(N)=O)C(c2ccc(Br)cc2)n2ncnc2N1 (configuration not stated) | inactive |
| CC1(C)CC(O)C(CCC(O)c2ccccc2)C(C)(C)N1 (configuration not stated) | inactive |
| COCCNC(=O)Cn1cc(C(=O)c2cccs2)c2ccccc21 | inactive |

| Structure (SMILES) | Potency |
| --- | --- |
| Cc1ccc(C(=O)Nc2nnc(C3=COCCO3)o2)cc1C | 23.1 µM (active) |
| O=C(NCCCn1ccnc1)Nc1ccc(Cl)cc1Cl | inactive |
| O=[N+]([O-])c1ccc(C=Nc2ccc(Cl)cc2Cl)s1 | 13 µM (active) |
| CCN(CC)c1ccc(NC(=O)c2ccc(Cl)nc2)cc1 | 2.59 µM (active) |
| O=C(Nc1nnc(C2CC2)s1)c1ccccn1 | 16.4 µM (active) |
| O=c1ccc(-c2ccc(S(=O)(=O)Nc3ccccc3)o2)n[nH]1 | inactive |
| COc1ccc(C(=O)n2nc(C)c(Br)c2C)cc1OC | inactive |
| COc1ccccc1NC(=O)COC(=O)c1ccccc1SCC(=O)N1CCCC1 | inactive |
| Cn1c(=O)oc2cc(S(=O)(=O)CCC(=O)NCCc3ccc(Cl)cc3)ccc21 | inactive |
| CC1CN(S(=O)(=O)c2ccc(C(=O)NN3CCN(C)CC3)cc2)CC(C)O1 (configuration not stated) | inactive |
| COc1ncc2nc(-c3ccc(Cl)cc3)c(=O)n(-c3ccccc3)c2n1 | inactive |
| Cc1cc(C(=O)CSc2nc(N)cc(=O)[nH]2)c(C)n1CCc1ccc(Cl)cc1 | 16.4 µM (active) |
| CCCc1cc(C(=O)Nc2ccc(Cl)cn2)cs1 | inactive |
| CN(C)C(CNC(=O)Cc1ccc([N+](=O)[O-])cc1)c1ccccc1 (configuration not stated) | inactive |
| Cc1ccc(C)c(N2CCN(CCCNC(=O)Nc3ccc(Cl)cc3)CC2)c1 | 6.51 µM (active) |
| NS(=O)(=O)c1ccc2nc(NC(=O)COc3ccccc3)sc2c1 | inactive |
| CC(C)c1cccc(C(C)C)c1Nc1cn[nH]c1 | 20.6 µM (active) |
| Cc1cn(C2OC[C@@H](O)[C@@H]2CO)c(=O)[nH]c1=O (some centres not stated) | inactive |
| Cc1ccc(NC(=O)NC(=O)c2ccccc2)cc1F | inactive |
| CCSc1ncc(Cl)c(C(=O)Nc2c(C(=O)c3ccccc3)oc3ccccc23)n1 | inactive |
| COc1ccc(NC(=O)CC(NC(C)c2ccccc2)C(=O)O)cc1 (configuration not stated) | inactive |
| CCOC(=O)C1=CN(Cc2ccc(Br)cc2)S(=O)(=O)NC1C (configuration not stated) | inactive |
| CCN(CC)CCCNC(=O)Cn1cnc2sc(C)c(S(=O)(=O)N3CCN(c4ncccn4)CC3)c2c1=O | inactive |
| COCCCN(C(=O)CSCc1ccc(C)cc1)c1c(N)n(Cc2ccccc2)c(=O)[nH]c1=O | inactive |
